# According to the supplement of paper PMC10849652:
# About 7,900 targets were measured; listed, in parts, are those with a hit and a random draw of the rest. About 0.6% of all pairs of compound and target were hits. Unmarked numbers belong to inactive results.
# Assays:
# Experiment in all cases: log2 fold change, soluble protein after heating vs DMSO (PISA); higher = thermal stabilisation; K562 cells, 10 uM, 30 min; active = over 0.2 and 3.5 SD of the protein, either way, in both replicates (recomputed)
# [1] = compound: C1=CC=C(C=C1)[C@H](COC2=CC3=C(C=C2)NC(=O)N3)NC(=O)C4=CC=CN(C4=O)CC5=CC(=C(C=C5)F)F
# In short: (§1)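 For each measurement, 10 μM compound was applied for 30 min to K562 cells at 2×10^6 cells/mL. Aliquots were heated for 3 min across 48°C-58°C, pooled, and extracted in PBS with 0.5% NP-40 at 4°C; the supernatant after 21,000xg for 90 min was soluble protein. This was quantified by TMTpro 16plex LC-MS/MS with channel sums equalised, and thermal stability was reported relative to control samples from duplicates, on a log2 fold-change scale.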
# [2] = compound: CC1=C(SC2=C1C(=N[C@H](C3=NN=C(N32)C)CC(=O)N)C4=CC=C(C=C4)Cl)C
# In short: as §1
# [3] = compound: CC1=C2C(=CC=C1)N=C(N(C2=O)C3=CC=CC=C3C)CN4C=NC5=C(N=CN=C54)N
# In short: as §1
# [4] = compound: Cc1sc2c(c1C)C(c1ccc(Cl)cc1)=N[C@@H](CC(=O)OC(C)(C)C)c1nnc(C)n1-2
# In short: as §1
# [5] = compound: c1ccc([C@@H]2C[C@H]2NC2CCNCC2)cc1
# In short: as §1
# Sequence of UniProt O43513 (O43513 whole entry, looked up): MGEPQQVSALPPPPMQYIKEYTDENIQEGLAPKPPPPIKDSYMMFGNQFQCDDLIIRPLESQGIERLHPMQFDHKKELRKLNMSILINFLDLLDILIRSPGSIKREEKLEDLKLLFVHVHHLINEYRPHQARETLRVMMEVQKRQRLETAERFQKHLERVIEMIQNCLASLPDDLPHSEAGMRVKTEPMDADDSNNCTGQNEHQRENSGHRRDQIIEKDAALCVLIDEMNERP
# Sequence of UniProt Q14145 (Q14145 whole entry, looked up): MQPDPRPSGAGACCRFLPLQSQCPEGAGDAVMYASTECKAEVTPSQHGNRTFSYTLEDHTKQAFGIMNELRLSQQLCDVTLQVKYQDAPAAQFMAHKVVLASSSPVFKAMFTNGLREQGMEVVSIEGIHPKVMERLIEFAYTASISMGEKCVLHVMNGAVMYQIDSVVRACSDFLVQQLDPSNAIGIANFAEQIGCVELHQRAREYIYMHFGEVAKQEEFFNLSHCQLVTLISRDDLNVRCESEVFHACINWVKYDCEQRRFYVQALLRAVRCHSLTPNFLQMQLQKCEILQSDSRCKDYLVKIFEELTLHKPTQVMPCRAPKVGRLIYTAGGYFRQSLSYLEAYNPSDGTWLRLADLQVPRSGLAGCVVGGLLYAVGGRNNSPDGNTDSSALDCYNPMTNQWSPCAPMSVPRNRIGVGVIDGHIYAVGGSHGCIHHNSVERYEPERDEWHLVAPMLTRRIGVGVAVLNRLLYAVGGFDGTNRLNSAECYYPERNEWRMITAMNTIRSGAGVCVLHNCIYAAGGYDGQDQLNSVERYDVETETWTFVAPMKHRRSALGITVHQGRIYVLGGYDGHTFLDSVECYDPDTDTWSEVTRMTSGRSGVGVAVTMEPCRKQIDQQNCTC
# Sequence of UniProt Q4G0J3 (Q4G0J3 whole entry, looked up): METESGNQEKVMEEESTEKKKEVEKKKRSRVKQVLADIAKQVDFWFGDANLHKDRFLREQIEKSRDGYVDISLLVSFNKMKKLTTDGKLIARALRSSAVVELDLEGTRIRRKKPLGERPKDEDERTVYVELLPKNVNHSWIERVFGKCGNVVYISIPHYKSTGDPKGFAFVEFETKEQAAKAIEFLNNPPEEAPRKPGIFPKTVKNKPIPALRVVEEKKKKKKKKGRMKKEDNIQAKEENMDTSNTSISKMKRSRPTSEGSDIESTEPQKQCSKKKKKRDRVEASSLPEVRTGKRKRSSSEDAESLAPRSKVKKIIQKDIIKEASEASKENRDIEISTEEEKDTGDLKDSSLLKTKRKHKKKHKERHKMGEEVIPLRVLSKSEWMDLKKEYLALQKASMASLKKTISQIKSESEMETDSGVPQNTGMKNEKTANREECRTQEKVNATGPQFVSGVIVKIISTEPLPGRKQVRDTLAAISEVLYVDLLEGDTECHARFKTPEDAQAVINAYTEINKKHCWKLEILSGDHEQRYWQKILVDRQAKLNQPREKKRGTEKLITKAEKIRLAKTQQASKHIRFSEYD
# Sequence of UniProt Q8NE86 (Q8NE86 whole entry, looked up): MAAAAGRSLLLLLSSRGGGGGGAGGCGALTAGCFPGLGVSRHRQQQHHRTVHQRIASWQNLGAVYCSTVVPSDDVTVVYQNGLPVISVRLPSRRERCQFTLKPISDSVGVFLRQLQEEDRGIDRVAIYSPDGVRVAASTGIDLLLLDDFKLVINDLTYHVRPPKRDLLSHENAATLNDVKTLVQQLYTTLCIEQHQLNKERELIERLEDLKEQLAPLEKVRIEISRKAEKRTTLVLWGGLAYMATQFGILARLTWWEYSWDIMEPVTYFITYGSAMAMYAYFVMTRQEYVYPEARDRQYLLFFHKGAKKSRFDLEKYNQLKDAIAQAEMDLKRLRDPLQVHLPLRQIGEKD
# Sequence of UniProt Q9H6V9 (Q9H6V9 whole entry, looked up): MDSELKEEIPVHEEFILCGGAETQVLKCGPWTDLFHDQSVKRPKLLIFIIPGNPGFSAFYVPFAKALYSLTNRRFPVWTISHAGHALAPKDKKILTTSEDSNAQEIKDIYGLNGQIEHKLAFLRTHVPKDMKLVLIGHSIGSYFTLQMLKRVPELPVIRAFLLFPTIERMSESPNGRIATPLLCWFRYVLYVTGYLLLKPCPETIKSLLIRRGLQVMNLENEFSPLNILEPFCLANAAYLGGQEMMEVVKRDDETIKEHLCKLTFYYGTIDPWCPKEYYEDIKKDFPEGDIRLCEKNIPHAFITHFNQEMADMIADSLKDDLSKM
# Sequence of UniProt Q71RC2 (Q71RC2 whole entry, looked up): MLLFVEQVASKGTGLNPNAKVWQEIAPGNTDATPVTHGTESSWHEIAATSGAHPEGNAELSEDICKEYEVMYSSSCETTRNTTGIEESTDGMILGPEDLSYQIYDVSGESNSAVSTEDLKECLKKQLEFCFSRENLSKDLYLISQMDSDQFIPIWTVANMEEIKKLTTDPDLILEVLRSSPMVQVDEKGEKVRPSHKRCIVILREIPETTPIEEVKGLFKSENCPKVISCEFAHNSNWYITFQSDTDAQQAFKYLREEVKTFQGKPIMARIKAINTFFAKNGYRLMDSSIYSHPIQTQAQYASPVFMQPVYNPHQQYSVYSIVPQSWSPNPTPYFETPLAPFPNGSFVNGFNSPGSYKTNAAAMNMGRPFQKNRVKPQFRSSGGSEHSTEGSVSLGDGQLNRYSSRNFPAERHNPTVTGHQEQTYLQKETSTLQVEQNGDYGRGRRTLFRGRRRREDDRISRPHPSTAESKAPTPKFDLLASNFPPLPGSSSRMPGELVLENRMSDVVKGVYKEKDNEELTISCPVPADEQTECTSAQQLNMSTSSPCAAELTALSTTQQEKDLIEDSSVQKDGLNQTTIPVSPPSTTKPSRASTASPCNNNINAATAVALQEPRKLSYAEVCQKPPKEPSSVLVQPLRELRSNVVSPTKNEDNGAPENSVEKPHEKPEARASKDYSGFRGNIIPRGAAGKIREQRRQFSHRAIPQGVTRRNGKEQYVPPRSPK
# Sequence of UniProt P13473 (P13473 whole entry, looked up): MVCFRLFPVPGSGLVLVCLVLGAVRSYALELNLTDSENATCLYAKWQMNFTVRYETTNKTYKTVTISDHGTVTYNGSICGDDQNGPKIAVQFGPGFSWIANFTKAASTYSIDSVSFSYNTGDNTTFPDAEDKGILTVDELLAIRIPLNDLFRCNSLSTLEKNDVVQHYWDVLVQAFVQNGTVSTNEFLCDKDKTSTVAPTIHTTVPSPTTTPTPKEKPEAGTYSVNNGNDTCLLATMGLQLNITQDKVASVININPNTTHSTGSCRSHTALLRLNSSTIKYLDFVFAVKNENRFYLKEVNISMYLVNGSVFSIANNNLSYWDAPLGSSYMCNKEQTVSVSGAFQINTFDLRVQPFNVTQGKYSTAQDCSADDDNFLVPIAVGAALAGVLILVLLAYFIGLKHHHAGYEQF
# Sequence of UniProt Q15648 (Q15648 whole entry, looked up): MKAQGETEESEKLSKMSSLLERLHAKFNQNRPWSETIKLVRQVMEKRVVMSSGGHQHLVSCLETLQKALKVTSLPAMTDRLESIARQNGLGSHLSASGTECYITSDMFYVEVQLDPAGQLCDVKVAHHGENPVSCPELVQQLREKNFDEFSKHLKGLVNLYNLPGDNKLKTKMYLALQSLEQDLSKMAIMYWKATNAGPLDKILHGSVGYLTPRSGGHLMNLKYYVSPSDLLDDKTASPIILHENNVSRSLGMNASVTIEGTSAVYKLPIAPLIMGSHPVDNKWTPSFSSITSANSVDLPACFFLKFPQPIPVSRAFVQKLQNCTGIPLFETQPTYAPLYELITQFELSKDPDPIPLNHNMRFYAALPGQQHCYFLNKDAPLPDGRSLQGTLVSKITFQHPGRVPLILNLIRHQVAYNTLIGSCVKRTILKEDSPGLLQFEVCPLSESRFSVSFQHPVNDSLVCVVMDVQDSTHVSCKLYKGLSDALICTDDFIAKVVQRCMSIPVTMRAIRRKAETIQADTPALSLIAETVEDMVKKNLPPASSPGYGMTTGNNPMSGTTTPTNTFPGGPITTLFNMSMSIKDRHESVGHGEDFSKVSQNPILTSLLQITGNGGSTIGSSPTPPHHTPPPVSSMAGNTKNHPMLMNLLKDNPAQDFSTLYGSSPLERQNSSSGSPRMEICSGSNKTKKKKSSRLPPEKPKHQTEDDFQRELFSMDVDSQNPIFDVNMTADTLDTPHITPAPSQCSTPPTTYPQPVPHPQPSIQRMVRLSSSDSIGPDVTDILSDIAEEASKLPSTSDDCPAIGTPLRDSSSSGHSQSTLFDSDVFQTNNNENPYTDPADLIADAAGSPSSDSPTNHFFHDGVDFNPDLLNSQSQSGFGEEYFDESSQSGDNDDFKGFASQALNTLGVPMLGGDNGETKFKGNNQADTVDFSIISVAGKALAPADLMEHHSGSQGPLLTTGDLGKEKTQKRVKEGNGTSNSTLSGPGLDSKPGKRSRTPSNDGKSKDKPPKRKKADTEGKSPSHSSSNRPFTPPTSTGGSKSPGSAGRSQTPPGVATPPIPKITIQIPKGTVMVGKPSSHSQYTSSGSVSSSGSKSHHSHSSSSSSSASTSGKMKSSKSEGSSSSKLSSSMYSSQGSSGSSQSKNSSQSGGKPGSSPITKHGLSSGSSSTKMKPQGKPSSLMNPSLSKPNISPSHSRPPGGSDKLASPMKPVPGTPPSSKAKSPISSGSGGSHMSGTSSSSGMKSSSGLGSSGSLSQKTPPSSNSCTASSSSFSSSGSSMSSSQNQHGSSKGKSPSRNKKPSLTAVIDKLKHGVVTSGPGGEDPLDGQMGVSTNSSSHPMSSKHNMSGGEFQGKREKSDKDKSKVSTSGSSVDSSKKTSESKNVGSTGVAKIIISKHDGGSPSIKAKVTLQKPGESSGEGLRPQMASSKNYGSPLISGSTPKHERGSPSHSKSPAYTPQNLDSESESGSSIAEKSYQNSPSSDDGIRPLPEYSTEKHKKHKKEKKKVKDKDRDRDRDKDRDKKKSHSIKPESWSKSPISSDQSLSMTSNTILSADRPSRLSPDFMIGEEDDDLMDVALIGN
# Sequence of UniProt Q9BRT3 (Q9BRT3 whole entry, looked up): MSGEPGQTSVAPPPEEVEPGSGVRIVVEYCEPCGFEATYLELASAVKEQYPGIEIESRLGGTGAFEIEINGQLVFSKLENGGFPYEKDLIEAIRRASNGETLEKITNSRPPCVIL
Target,log2 fold change [1],log2 fold change [2],log2 fold change [3],log2 fold change [4],log2 fold change [5]
KDM1A isoform 2 (UniProt O60341),-0.05,0,0.087,-0.019,1.73 (active)
LIMA1 isoform 4 (UniProt Q9UHB6),0.002,0.014,-0.002,-0.028,0.034
KSR1 (UniProt Q8IVT5),-0.044,0.033,0.137,0.044,0.018
KPNA4 (UniProt O00629),-0.017,0.004,0.035,0.004,0.009
LPGAT1 (UniProt Q92604),-0.068,-0.136,-0.02,0.086,0.074
LUC7L2 (UniProt Q9Y383),0.023,-0.044,0.036,0.006,0.014
MAPKAPK3 (UniProt Q16644),-0.122,0.013,0.027,-0.034,-0.109
LARP7 isoform 3 (UniProt Q4G0J3),0.018,-0.032,0.045,-0.048,0.027
ME2 (UniProt P23368),0.046,0.073,0.078,-0.086,0.09
IGF2R (UniProt P11717),0.013,0.007,-0.008,0.001,-0.002
MED1 (UniProt Q15648),-0.033,-0.009,0.03,0.079,0.058
KIF21A isoform 4 (UniProt Q7Z4S6),-0.003,-0.024,0.061,-0.077,0.014
MAP2K2 (UniProt P36507),0.034,0.065,0.073,-0.027,-0.067
MFN2 (UniProt O95140),0.01,0.038,0.013,-0.026,0.001
LRBA (UniProt P50851),-0.016,0.05,0.088,0,-0.023
MFSD8 (UniProt Q8NHS3),-0.134,-0.033,0.074,-0.289,0.119
LNPEP (UniProt Q9UIQ6),0.066,0.061,0.001,-0.016,0.046
MAPK14 isoform 2 (UniProt Q16539),-0.067,0.139,0.077,-0.011,-0.043
MAP2K7 isoform 4 (UniProt O14733),-0.009,0.029,0.065,0.013,0.044
ILKAP (UniProt Q9H0C8),-0.071,0.076,0.135,-0.045,-0.046
MAGEA9 (UniProt P43362),0.046,-0.03,0.047,-0.055,-0.067
MAP4K5 (UniProt Q9Y4K4),0.055,-0.039,0.107,0.05,0.062
JMJD6 isoform 3 (UniProt Q6NYC1),-0.004,0.046,0.055,0.006,0.097
LTO1 (UniProt Q8WV07),0.054,-0.02,0.142,-0.062,0.03
MAD2L1 (UniProt Q13257),-0.045,0.077,0.067,-0.021,-0.019
IRAK4 (UniProt Q9NWZ3),-0.077,-0.006,0.009,-0.012,-0.056
KLC2 (UniProt Q9H0B6),-0.046,0.085,0.118,0.032,0

Target,log2 fold change [1],log2 fold change [2],log2 fold change [3],log2 fold change [4],log2 fold change [5]
LNPK (UniProt Q9C0E8),0.015,0.015,0.009,-0.01,0.016
LRRFIP1 (UniProt Q32MZ4),0.019,0.036,-0.016,0.023,0.011
LMBRD1 (UniProt Q9NUN5),0.013,0.099,0.143,-0.178,0.039
L2HGDH (UniProt Q9H9P8),-0.031,0.07,0.078,0.018,-0.029
IK (UniProt Q13123),0.023,-0.067,-0.006,0.041,-0.045
MAP3K7 (UniProt O43318),-0.085,0.005,0.11,0.061,0.023
ITM2B (UniProt Q9Y287),0.013,-0.068,0.061,-0.028,-0.112
KEAP1 (UniProt Q14145),0.015,-0.001,0.007,0.021,0.001
JAK3 (UniProt P52333),-0.011,0.075,-0.027,0.009,0.032
LTV1 (UniProt Q96GA3),-0.02,-0.137,-0.033,0.17,0
MAP4 (UniProt P27816),0.028,-0.017,-0.058,0.003,0.037
METAP1D (UniProt Q6UB28),0.106,-0.125,0.083,0.08,0.127
LUZP1 (UniProt Q86V48),-0.053,-0.141,-0.171,-0.217,-0.201
MCU (UniProt Q8NE86),-0.02,0.035,0.038,-0.018,-0.013
MED7 (UniProt O43513),-0.049,0.029,0.017,0.016,0.076
IGFBP2 (UniProt P18065),-0.121,-0.101,0.131,-0.295,0.062
LAMP2 isoform 2 (UniProt P13473),0.051,-0.015,0.04,0.052,0.007
MARCKS (UniProt P29966),0,-0.046,-0.066,-0.065,0.031
LUC7L3 (UniProt O95232),0.002,-0.021,0.023,0.021,0.028
ITIH4 (UniProt Q14624),-0.088,0.015,0.089,-0.133,-0.006
LARP4 isoform 4 (UniProt Q71RC2),0.069,-0.071,0,0.093,0.036
MICU1 isoform 3 (UniProt Q9BPX6),0.005,-0.033,-0.06,0.02,-0.036
MFSD1 isoform 6 (UniProt Q9H3U5),0.001,0.045,0.043,-0.029,0.039
LENG8 (UniProt Q96PV6),0.036,0.177,-0.356,-0.028,0.022
LDAH isoform 2 (UniProt Q9H6V9),-0.125,0.019,0.086,0.174,-0.059
MIEN1 (UniProt Q9BRT3),0.035,0.101,0.014,-0.097,0.019
KNTC1 (UniProt P50748),-0.079,0.011,0.106,-0.011,-0.008
